# Screening results (PubChem BioAssay)
# Shown are actives, neighbours in structure and some others; about 0.44% of the full set was active somewhere.
# USP1 inh: inhibitors of human USP1/UAF1 deubiquitinase; recombinant USP1/UAF1, Ub-Rhodamine cleavage fluorescence; Potency, µM (titrated, usually from 57.1 µM), for the others: at the highest dose activity change, negative = inhibition, hits mostly inhibitors; actives 0.23% (n = 390,000); note: % is set by controls: 0 for no effect and ±100 for the full control effect; nearly all actives have a fitted effect of over 60% in size
# Target sequence (O94782 whole entry, looked up): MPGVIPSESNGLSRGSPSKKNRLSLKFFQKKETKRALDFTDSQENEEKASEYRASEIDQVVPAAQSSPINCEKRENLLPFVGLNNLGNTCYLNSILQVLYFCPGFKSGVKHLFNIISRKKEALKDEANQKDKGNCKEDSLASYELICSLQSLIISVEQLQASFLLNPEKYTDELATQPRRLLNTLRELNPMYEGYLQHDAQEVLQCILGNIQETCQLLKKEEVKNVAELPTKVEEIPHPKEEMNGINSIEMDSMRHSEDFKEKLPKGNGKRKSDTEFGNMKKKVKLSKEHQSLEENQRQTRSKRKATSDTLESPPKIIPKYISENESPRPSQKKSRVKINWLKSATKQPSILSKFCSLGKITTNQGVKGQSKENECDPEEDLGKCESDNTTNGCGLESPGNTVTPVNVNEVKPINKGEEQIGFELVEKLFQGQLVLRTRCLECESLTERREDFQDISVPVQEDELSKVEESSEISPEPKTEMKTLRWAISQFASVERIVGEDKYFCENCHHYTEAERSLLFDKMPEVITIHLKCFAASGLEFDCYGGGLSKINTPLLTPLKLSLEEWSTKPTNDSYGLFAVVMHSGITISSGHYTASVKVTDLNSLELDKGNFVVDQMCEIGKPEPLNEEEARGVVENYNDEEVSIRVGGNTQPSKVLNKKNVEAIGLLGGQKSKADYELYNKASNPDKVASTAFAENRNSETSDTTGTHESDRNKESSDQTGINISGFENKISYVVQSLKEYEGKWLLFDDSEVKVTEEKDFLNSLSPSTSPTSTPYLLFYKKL
#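 1 nM enzyme complex + cpd, 15 min RT; start with Ub-Rho 150nM final; kinetic fluorescence ex 480/em 540, 6 reads q60 s. Buffer 50mM HEPES pH 7.8, 0.5mM EDTA, 0.1 mg/ml BSA, 1mM TCEP, 0.01% Tween-20.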
# EPAC1 antag: EPAC1 (human) antagonism. O95398. EPAC1 GEF assay, Rap1b-BODIPY-GDP exchange fluorescence. Potency, µM (highest dose often 115 µM), for the others: top-dose activity change, negative = inhibition, most hits filed as inhibitors. actives 0.14% (n = 360,000). AID 720709;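 note: plate controls were vehicle for no effect and positive control for full effect; nearly all actives have a fitted effect of over 50% in size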
# EPAC1 ag: EPAC1 (human) agonism | O95398 | EPAC1 agonist qHTS, biochemical assay; response scale: 100% = response to 6.5 mM cAMP | Potency, µM (top dose mostly 154 µM), without a hit: top-dose activation, actives largely listed as activators | actives 0.073% (n = 360,000); note: nearly all actives have a fitted effect of over 60% in size
#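 Normalized to 6.5 mM cAMP, activity reflects EPAC1-catalysed release of BODIPY-GDP from Rap1B, followed kinetically over 30 min at 480 nm excitation, 540 nm emission. Reaction contained 100 nM EPAC1, 250 nM Rap1B-BODIPY-GDP, 50 uM GDP.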
# EPAC2 ag: EPAC2 (human) agonism. actives 0.079% (n = 360,000). Potency, µM (top dose mostly 154 µM), for the others: top-dose activation, hits mostly activators. EPAC2 activation, biochemical qHTS; response scale: 100% = 6.5 mM cAMP response. Q8WZA2; note: nearly all actives have a fitted effect of over 50% in size
#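 Setup: EPAC2 100 nM, labeled Rap1B complex 250 nM, free GDP 50 uM. Compound titrations pinned in, brief spin, 5 min room temperature incubation. Kinetic fluorescence read over 30 min, normalized to 6.5 mM cAMP.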
# EPAC2 antagonist: antagonists of human EPAC2; actives 0.18% (n = 360,000); Potency, µM (series often up to 114 µM), for inactives: top-dose activity, negative = inhibition, usual class: inhibitors; Q8WZA2; EPAC2 GEF exchange of Rap1B-BODIPY-GDP, fluorescence; AID 720708; note: % is set by controls: 0 for no effect and ±100 for the full control effect; nearly all actives have a fitted effect of over 45% in size
# An asterisk follows results filed as active; i = inactive; ? = inconclusive; nt = no result shown; + = active, no number. Calls come from the whole dose curve; as a rule, active = well fitted curve in the direction sought with a large enough effect; inconclusive = small, poorly fitted or top-dose-only effect, or another doubt; inactive = no such curve, though single readings can be large; an effect the other way counts as inactive or inconclusive. Potency is the fitted concentration of half-maximal effect.
SMILES,USP1 inh,EPAC1 antag,EPAC1 ag,EPAC2 ag,EPAC2 antagonist
COC1=C(N)C(=O)c2nc(-c3nc(C(=O)O)c(C)c(-c4ccc(OC)c(OC)c4O)c3N)ccc2C1=O,11.2µM*,-11.5%,3.4%,7.6%,-18.1%
COc1cc(/C=C2/SC(=O)NC2=O)ccc1OC(=O)c1ccco1,-6.0%,-20.9%,-9.5%,-4.6%,-1.8%
NC(=O)c1ccc(N=Cc2ccc([N+](=O)[O-])s2)cc1,10µM*,16.0%,8.7%,8.5%,-13.8%
O=C(Nc1ccccc1Cl)c1cc(S(=O)(=O)N2CCCCC2)ccc1N1CCOCC1,2.5%,-6.2%,12.7%,10.6%,-9.7%
Oc1c(C(c2ccccc2)N2CCN(c3cccc(Cl)c3)CC2)sc2nc(-c3ccco3)nn12 (configuration not stated),-19.0%,nt,nt,nt,nt
COc1cccc(C2C=C(c3ccc(C)cc3)Nc3c(C(=O)Nc4ccc(F)cc4)cnn32)c1OC (configuration not stated),-6.2%,nt,nt,nt,nt
COc1cc([C@@H]2Nc3c(F)cccc3[C@@H]3C=CC[C@@H]32)cc(Br)c1OC,-10.6%,nt,nt,nt,nt
Cc1ccc(NC(=O)/C(=C/C=C/c2ccccc2)NC(=O)c2ccccc2)cc1,-14.0%,3.9%,-1.6%,-15.0%,-6.2%
CCN1C(=O)c2cccc3c(N)ccc(c23)C1=O,164.9%,67.7%,100µM*,63.1µM*,130.1%
O=C(Nc1nc2n(n1)C(c1ccccc1)C=C(c1ccccc1)N2)c1ccc(Cl)c([N+](=O)[O-])c1 (configuration not stated),-35.0%,nt,nt,nt,nt
C[n+]1cccc2cccc([O-])c21,6.31µM*,-7.1%,4.3%,?,?
O=C(NCCOc1ccc(F)cc1)c1ccccc1SCc1ccccc1,-11.5%,-7.4%,16.4%,9.1%,50.1µM*
CCOC(=O)c1ccc(NC(=O)CCCc2nc(-c3cc(OC)c(OC)c(OC)c3)no2)cc1,-5.7%,nt,nt,nt,nt
CN1C(=CC=C2C=C(I)C(=O)C(I)=C2)C(C)(C)c2ccccc21,-22.3%,-9.4%,9.5%,1.4%,20.6%
Cc1ccc(N=C2C(=O)Nc3ccccc32)cc1,?,-9.7%,13.8%,10.6%,11.8%
Cc1cc(C)c2oc(C(=O)Nc3c(C(=O)c4ccccc4)oc4ccccc34)cc(=O)c2c1,-17.5%,nt,nt,nt,nt
O=C(CSc1nnc(CN2CCOCC2)n1-c1ccccc1)N1CCc2ccccc21,-18.8%,5.9%,-0.1%,1.1%,3.8%
CC(=O)CCc1oc2ccc(C)cc2c1Cc1ccccc1,-7.9%,?,8.3%,8.0%,?
Fc1ccccc1N1CCN(c2ncnc3onc(-c4ccc(Cl)cc4)c23)CC1,-9.4%,nt,nt,nt,nt
CC(=O)C(C(C)=O)C1(O)C(=O)c2ccccc2C1=O,7.94µM*,-4.0%,2.0%,8.1%,-9.7%
NC(=O)c1c(NC(=O)c2ccccc2)sc2c1CCN(Cc1ccccc1)C2,8.91µM*,0.7%,6.3%,89.1µM*,22.7%
N#CC1=C2SCN(Cc3ccco3)CN2C(=O)CC1c1c(F)cccc1Cl (configuration not stated),12.6µM*,-13.5%,0.7%,12.2%,?
O=[N+]([O-])c1ccc(NN=Cc2cccc(O)c2)nc1,-21.8%,-4.2%,-3.2%,8.2%,-11.6%
Cc1ccc(C(=O)N/C(=C\c2ccc(-c3ccccc3[N+](=O)[O-])o2)C(=O)NCCN(C)C)cc1,?,-6.3%,6.4%,1.6%,-0.3%
COc1cc(/C=C(\C#N)C(=O)NCCc2ccccc2)cc(OC)c1O,-24.1%,3.2%,-0.7%,7.7%,3.5%
SMILES,USP1 inh,EPAC1 antag,EPAC1 ag,EPAC2 ag,EPAC2 antagonist
O=C(Nc1ccc(C(=O)O)cc1)/C(=C\C=C\c1ccccc1)NC(=O)c1ccc(Br)cc1,+,-24.3%,2.8%,5.7%,?
CCOC(=O)CC(=O)Nc1ncnc2c1C(c1ccccc1)c1c(ccc3ccccc13)O2 (configuration not stated),nt,-7.4%,12.4%,9.0%,?
CCOc1ccc(NC(=O)CC2C(=O)N(c3ccccc3)C(=O)N2C2CCCC2)cc1 (configuration not stated),-20.7%,nt,nt,nt,nt
CCOc1cc(/C=C2\SC(=Nc3ccc(CC)cc3)NC2=O)ccc1OCC(=O)O,-9.7%,35.5µM*,?,2.0%,3.2%
CCCN(CCC)C(=O)Cn1c(=O)c2sccc2n2c(=S)sc(-c3ccccc3)c12,-20.9%,-10.2%,8.1%,-32.9%,50.1µM*
C=CCn1c(=O)/c(=C/c2ccc(C)o2)s/c1=C(/C#N)C(=O)c1ccccc1,?,4.4%,6.8%,100µM*,58.5%
O=C1c2cccc(NCCNCCO)c2C(=O)c2cccc(NCCNCCO)c21,-7.9%,-22.4%,-0.9%,7.7%,-11.7%
CC(=O)c1ccc(N2C(=O)C3C(C2=O)C(C(=O)c2ccc(Cl)cc2)N2CCCC32)cc1 (configuration not stated),17.8µM*,-17.4%,?,100µM*,239.9%
O=c1oc2ccc(Cl)cc2nc1/C=C(\O)c1cccs1,-7.0%,-11.6%,12.4%,100µM*,100.3%
Cc1ccc(-c2cn3c(n2)sc2cc(C(=O)NCc4cccs4)ccc23)cc1,-7.5%,nt,nt,nt,nt
O=c1[nH]c(Nc2ccc(F)cc2)cc2ccccc12,12.6µM*,?,0.4%,18.6%,?
COc1ccc(OC)c(/C=C2\Oc3cc(OCC(=O)N4CCC[C@H]4C(=O)O)ccc3C2=O)c1,-21.9%,0.7%,-31.6%,0.9%,-13.8%
CCOc1ccccc1Nc1ncnc2c1c(-c1ccccc1)cn2-c1ccc(OC)cc1,2.6%,nt,nt,nt,nt
CN(C)c1nc(Oc2ccc(=O)[nH]n2)nc(N2CCOCC2)n1,9.8%,-8.3%,7.3%,-7.3%,25.1µM*
Nc1ncnc2c1C(c1ccccc1)c1c(ccc3ccccc13)O2 (configuration not stated),nt,-17.8%,-3.5%,6.5%,12.6µM*
O=C(Nc1sc2c(c1C(=O)O)CCCCC2)c1ccccc1,-22.6%,-11.1%,-14.3%,-0.7%,0.9%
O/C(=C\c1ccc2ccccc2n1)c1ccc(O)cc1O,28.2µM*,5.7%,2.1%,9.9%,51.5%
CN(N=Nc1ccc([N+](=O)[O-])cc1)c1ccccc1,?,79.4µM*,-793.2%,100µM*,347.4%
CN=c1scc(-c2cccs2)n1/N=C/c1ccc(O)c(O)c1O,-19.9%,?,8.8%,0.4%,-3.5%
O=C(Nc1ccc(Cl)cc1C(=O)O)c1ccc2c(c1)C(=O)N(Cc1ccco1)C2=O,-12.6%,79.4µM*,3.6%,0.9%,?
O=C(Cc1ccc(Cl)cc1)Nc1ccc(S(=O)(=O)Nc2ncccn2)cc1,-8.8%,-4.9%,-2.6%,4.1%,-11.5%
Cc1cc(O)cc(C)c1NS(=O)(=O)c1ccc2ccccc2c1,2.0%,-4.8%,3.5%,12.8%,11.2µM*
Cn1ccnc1C(O)c1ccccc1 (configuration not stated),-0.9%,-4.9%,7.1%,12.7%,10.5%
N#Cc1sc2nc(-c3ccccc3)cc(-c3ccco3)c2c1N,3.98µM*,35.5µM*,-5.3%,-4.6%,-1.5%
